Here are results for 12 compounds from PubChem BioAssay.

Experiment [1] in a line: P. berghei load reduction in hepatocytes – cell-based, HepG2, luciferase luminescence, HepG2 viability, primary screen (AID 624349; in the data active = parasite load remaining mostly below about 12%, no sharp cut-off; inactive = mostly above about 10%;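 also: 100% = mean of DMSO negative control wells on the same plate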). The note with it: P. berghei liver stage in HepG2, luciferase luminescence, concentration not given here; parasite load remaining: stronger effect = lower value; viability: measured here: HepG2 viability without parasites.
A short description of experiment [2]: viability loss with induced miR-34 in A549 – imaging, A549 dox-inducible miR-34, nuclei and caspase counts, primary screen (AID 1347080). The note with it: A549 miR-34 inducible, Hoechst nuclei count, 48 h.
Experiment [3] is described as follows: MELAS cybrid and Rieske KO viability enhancers – cell-based, MELAS cybrids, Rieske KO mouse fibroblasts, CellTiter-Glo, primary screen (AID 1508586;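 active = mean z-score across replicates of 1.96 or higher in either the MELAS or the Rieske mutant cell line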;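 also: z relative to plate mean and SD of compound and empty wells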). The note with it: low glucose.
Experiment [4] is described as follows: compounds altering viability of human ES cells (AID 493140; call rule not given here;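 also: cells exposed to compounds for four days before counting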). Conditions: human embryonic stem cell survival screen; stronger effect = higher value.
Where [5] appears, read: stronger effect = lower value, cell number ratio, induced over uninduced.
[6] abbreviates: measured here: relative caspase fold change +Dox/-Dox.
Where [7] appears, read: measured here: total cells with miR-34 induction, stronger effect = lower value.
[8] abbreviates: measured here: total cells without miR-34 induction.
Where [9] appears, read: MELAS cybrid survival, CellTiter-Glo 48 h, stronger effect = higher value.
The mark [10] stands for this setting: Rieske KO mouse fibroblast survival, CellTiter-Glo 72 h.

Values joined by “and” are separate entries in the source; they are usually repeats but may differ in a detail not shown here. Identical values can stand only once. Active and inactive are the calls of the source.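 The calls were made as follows, unless noted: active = compounds whose cell count with miR-34 switched on is under 0.7 times the count with it off; inactive = the rest.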

For `CN(C)CC/C=C1\c2ccccc2CSc2ccccc21`, the parasite load remaining in experiment [1] was 36.7% (inactive). Besides, the viability – broadly, a read-out of living cells in per cent, often relative to untreated cells – in experiment [1] amounted to 110%. Moreover, the fold change was 0.831 (inactive) in experiment [2] (setting [5]) and 1.19 in experiment [2] (setting [6]). For the same compound, the cell count in experiment [2] (setting [7]) came out at 6880; in experiment [2] (setting [8]), 8280. Also, the z-score in experiment [3] (setting [9]) is -0.0112 (inactive); in experiment [3] (setting [10]), -0.183.

As to `NC[C@H]1O[C@H](OC2[C@@H](N)C[C@@H](N)[C@H](O)[C@H]2O[C@@H]2O[C@H](CO)[C@@H](O)[C@H]2O)[C@H](N)[C@@H](O)[C@@H]1O` (stereo not given in full), in experiment [1], the parasite load remaining is 77.5% (inactive). Moreover, the viability in experiment [1] was found to be 92.8%. The fold change in experiment [2] (setting [5]) is 1.02 (inactive); in experiment [2] (setting [6]) it was 0.629. For the same compound, the results for the cell count in experiment [2] (setting [7]) and in experiment [2] (setting [8]) were 9070 and 8900, respectively. Further, the z-score in experiment [3] (setting [9]) was -0.509 (inactive); in experiment [3] (setting [10]), 0.171.

`C=CCN1CCCC1CNC(=O)c1cc2[nH]nnc2cc1OC` (stereo not given): the parasite load remaining in experiment [1] was 92.8% (inactive). For the same compound, in experiment [1], the viability is 100%. Also, the fold change was 0.836 (inactive) and 0.882 (inactive) in experiment [2] (setting [5]); 1.28 and 0.705 in experiment [2] (setting [6]). The cell count was 8730 and 8290 in experiment [2] (setting [7]); 10400 and 9410 in experiment [2] (setting [8]). Moreover, the z-score in experiment [3] (setting [9]) was -0.272 (inactive) and -0.0484 (inactive); in experiment [3] (setting [10]), -0.199 and -0.148.

For the compound `O=C1NC(=O)C(=Cc2ccc(-c3ccc(F)cc3O)o2)S1`, the fold change was 0.91 (inactive) in experiment [2] (setting [5]) and 0.626 in experiment [2] (setting [6]). For the same compound, the cell count is 8670 in experiment [2] (setting [7]) and 9530 in experiment [2] (setting [8]). For the same compound, the figures for the z-score in experiment [3] (setting [9]) and in experiment [3] (setting [10]) were -0.351 (inactive) and -0.0319, respectively.

As to `O[N+]1=CC=CCC1=S.On1ccccc1=S.[Zn]`, the parasite load remaining in experiment [1] is -0.27% (inactive) and -0.08% (inactive). Further, the viability in experiment [1] was 2.62% and 0%. Besides, the fold change in experiment [2] (setting [5]) is 0.416 (active); in experiment [2] (setting [6]), 2.93. Moreover, the figures for the cell count in experiment [2] (setting [7]) and in experiment [2] (setting [8]) were 79 and 190, respectively.

Regarding `Cc1cc(Nc2nc(NC(C)c3ccc(F)cc3)c(C#N)cc2F)n[nH]1` (stereo not given), the fold change in experiment [2] (setting [5]) was 1.16 (inactive); in experiment [2] (setting [6]) it was 0.511. Further, the cell count in experiment [2] (setting [7]) stood at 1300; in experiment [2] (setting [8]) it was 1120. The z-score was 2.18 (active) in experiment [3] (setting [9]) and -3.18 in experiment [3] (setting [10]).

Regarding `C=N[C@@H](C(=O)N[C@@H]1C(=O)N2[C@@H]1SC(C)(C)[C@@H]2C(=O)O)c1ccccc1`, in experiment [4], the survival is 22.6 (inactive). The parasite load remaining in experiment [1] was 47.6% (inactive) and 102% (inactive). Further, the viability in experiment [1] was 47.2% and 93.5%. In addition, the fold change in experiment [2] (setting [5]) was 0.849 (inactive); in experiment [2] (setting [6]), 1.16. The cell count in experiment [2] (setting [7]) was determined as 8000; in experiment [2] (setting [8]), 9420.

On to `CC1CCN(C(=O)CC#N)CC1N(C)c1ncnc2[nH]ccc12` (stereo not given), for which the fold change in experiment [2] (setting [5]) was 0.908 (inactive) and 0.927 (inactive); in experiment [2] (setting [6]) it was 0.692 and 0.73. The cell count is 9120 and 9790 in experiment [2] (setting [7]); 10000 and 10600 in experiment [2] (setting [8]). The z-score is -0.285 (inactive) and -0.386 (inactive) in experiment [3] (setting [9]); -0.101 and -0.511 in experiment [3] (setting [10]).

In the case of `COc1ccc(C(=O)c2ccc(C)cc2)c(O)c1`, the fold change was 0.81 (inactive) in experiment [2] (setting [5]) and 1.2 in experiment [2] (setting [6]). The results for the cell count in experiment [2] (setting [7]) and in experiment [2] (setting [8]) were 4460 and 5510, respectively.

As for `CO[C@@]1(NC(=O)[C@H](C(=O)O)c2ccc(O)cc2)C(=O)N2C(C(=O)O)=C(CSc3nnnn3C)CO[C@@H]21`, the parasite load remaining in experiment [1] is 81.8% (inactive). In experiment [1], the viability came out at 98.4%. In addition, the fold change in experiment [2] (setting [5]) was 0.861 (inactive); in experiment [2] (setting [6]), 1.17. Further, the values for the cell count in experiment [2] (setting [7]) and in experiment [2] (setting [8]) were 8980 and 10400, respectively. In addition, the z-score is 0.452 (inactive) in experiment [3] (setting [9]) and -0.352 in experiment [3] (setting [10]).

Take `COc1ccc(-c2cc(=O)c3c(O)cc(O)cc3o2)cc1`: in experiment [4], the survival was 3.33 (inactive). In addition, the parasite load remaining in experiment [1] is 73.8% (inactive) and 91.5% (inactive). In addition, the viability in experiment [1] is 92.5% and 92.4%. For the same compound, the fold change in experiment [2] (setting [5]) is 0.79 (inactive); in experiment [2] (setting [6]) it was 1.12. For the same compound, the cell count in experiment [2] (setting [7]) came out at 7540; in experiment [2] (setting [8]) it was 9550.

For `CC(C)CCN1c2nc(Nc3cc(F)c(O)c(F)c3)ncc2N(C)C(=O)C1C` (stereo not given), the results for the fold change in experiment [2] (setting [5]) and in experiment [2] (setting [6]) were 1.05 (inactive) and 0.299, respectively. Besides, the cell count in experiment [2] (setting [7]) amounted to 2560; in experiment [2] (setting [8]), 2450. Also, the z-score was 0.0608 (inactive) in experiment [3] (setting [9]) and -0.296 in experiment [3] (setting [10]).
